Values joined by “and” are separate entries in the source; they are usually repeats but may differ in a detail not shown here. Equal values may be shown once. Out of some 5,500 compounds screened, about 2,000 (36%) were called active. Not shown: some 18% with an inconclusive outcome. Rule as the data show it: active = normalized growth mostly below about 0.91 (no sharp cut-off); inconclusive = no clear call, values can overlap the other calls; inactive = mostly above about 0.92. Some of the results follow.
Assay: chemical genetic growth profiling, strain panel (AID 1159580);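 also: tested at 20 µM; growth read once vehicle control cultures reached saturation at 30 °C; 1 = growth at the plate median or of vehicle wells; lower values mean less growth of the strain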
Settings: S. cerevisiae deletion strains, growth OD

Measured: normalized growth

CCC1(c2ccccc2)C(=O)NCNC1=O
inactive: locus YAL013W, strain DEP1, active compounds read low 1.01 | locus YAL021C, strain ccr4, active compounds read low 1 | locus YAL026C, strain drs2, active compounds read low 0.991 | locus YAL030W, strain snc1, active compounds read low 1.01 | locus YAL040C, strain CLN3, active compounds read low 0.982 | locus YBL061C, strain skt5, active compounds read low 1.01 | locus YBR009C, strain hhf1, active compounds read low 0.997 | locus YBR021W, strain FUR4, active compounds read low 1 | locus YBR023C, strain chs3, active compounds read low 1.01 | locus YBR171W, strain sec66, active compounds read low 0.991 | locus YBR229C, strain ROT2, active compounds read low 1 | locus YBR231C, strain swc5, active compounds read low 1 | locus YBR279W, strain paf1, active compounds read low 1.02 | locus YCL011C, strain gbp2, active compounds read low 0.978 | locus YCL016C, strain dcc1, active compounds read low 1.01 | locus YCL029C, strain bik1, active compounds read low 0.994 | locus YCL061C, strain MRC1 (second series), active compounds read low 0.993 | locus YCL061C, strain MRC1, active compounds read low 0.988 | locus YCL069W, strain vba3, active compounds read low 0.99 | locus YCR088W, strain abp1, active compounds read low 0.984 | locus YDL005C, strain med2, active compounds read low 1.01 | locus YDL035C, strain GPR1, active compounds read low 1.01 | locus YDL040C, strain nat1, active compounds read low 1.01 | locus YDL074C, strain BRE1, active compounds read low 1.01 | locus YDL101C, strain DUN1, active compounds read low 1.01 | locus YDL134C, strain PPH21, active compounds read low 0.998 | locus YDL185W, strain tfp1, active compounds read low 0.991 | locus YDL192W, strain arf1, active compounds read low 0.999 | locus YDR001C, strain nth1, active compounds read low 0.987 | locus YDR069C, strain doa4, active compounds read low 0.998 | locus YDR101C, strain arx1, active compounds read low 1.01 | locus YDR137W, strain rgp1, active compounds read low 1.02 | locus YDR150W, strain NUM1, active compounds read low 0.992 | locus YDR159W, strain sac3, active compounds read low 0.994 | locus YDR162C, strain NBP2, active compounds read low 1.01 | locus YDR195W, strain ref2 0.992 | locus YDR297W, strain sur2, active compounds read low 1.01 | locus YDR318W, strain mcm21, active compounds read low 1 | locus YDR334W, strain swr1, active compounds read low 1 | locus YDR335W, strain msn5, active compounds read low 1.01 | locus YDR363W, strain ESC2, active compounds read low 0.969 | locus YDR388W, active compounds read low 0.998 | locus YDR392W, strain spt3, active compounds read low 0.958 | locus YDR502C, strain sam2, active compounds read low 1 | locus YEL003W, strain gim4, active compounds read low 0.975 | locus YEL037C, strain rad23, active compounds read low 0.98 | locus YEL061C, strain CIN8 (second series), active compounds read low 0.982 | locus YEL061C, strain CIN8, active compounds read low 1 | locus YER002W, strain NOP16, active compounds read low 0.988 | locus YER015W, strain faa2, active compounds read low 0.99 | locus YER016W, strain bim1, active compounds read low 1 | locus YER110C, active compounds read low 1 | locus YER111C, strain swi4, active compounds read low 0.99 | locus YER155C, strain BEM2 (second series), active compounds read low 0.951 | locus YER155C, strain BEM2, active compounds read low 0.998 | locus YER167W, strain BCK2, active compounds read low 1 | locus YFR010W, strain ubp6, active compounds read low 1 | locus YGL078C, strain dbp3, active compounds read low 0.992 | locus YGL086W, strain mad1, active compounds read low 1 | locus YGL167C, strain pmr1, active compounds read low 1.01 | locus YGL173C, strain kem1, active compounds read low 1 | locus YGL227W, strain vid30, active compounds read low 0.98 | locus YGL240W, strain doc1, active compounds read low 0.997 | locus YGL248W, strain PDE1, active compounds read low 1 | locus YGL253W, strain hxk2, active compounds read low 1 | locus YGR078C, strain PAC10, active compounds read low 1.01 | locus YGR135W, strain pre9, active compounds read low 0.995 | locus YGR252W, strain gcn5, active compounds read low 0.987 | locus YHR013C, strain ard1, active compounds read low 1.01 | locus YHR027C, strain rpn1, active compounds read low 1.01 | locus YHR030C, strain SLT2, active compounds read low 1 and 1.02 | locus YHR079C, strain IRE1 (second series), active compounds read low 0.995 | locus YHR079C, strain IRE1, active compounds read low 0.993 | locus YHR094C, strain hxt1, active compounds read low 0.995 | locus YHR129C, strain ARP1, active compounds read low 1.01 | locus YHR142W, strain chs7, active compounds read low 1 | locus YHR200W, strain rpn10, active compounds read low 0.995 | locus YIL066C, strain RNR3, active compounds read low 1.01 | locus YIL073C, strain SPO22, active compounds read low 1 | locus YIL125W, strain kgd1, active compounds read low 1 | locus YIR030C, strain dcg1, active compounds read low 0.997 | locus YJL092W, strain hpr5, active compounds read low 0.975 | locus YJL095W, strain BCK1 (second series), active compounds read low 1.01 | locus YJL095W, strain BCK1, active compounds read low 1.01 and 1.02 | locus YJL115W, strain asf1, active compounds read low 0.988 | locus YJL129C, strain trk1, active compounds read low 0.967 | locus YJL134W, strain LCB3, active compounds read low 1.01 | locus YJL154C, strain vps35, active compounds read low 0.976 | locus YJL164C, strain tpk1, active compounds read low 1 | locus YJL166W, strain qcr8, active compounds read low 1.04 | locus YJL168C, strain set2, active compounds read low 0.996 | locus YJL187C, strain SWE1 (second series), active compounds read low 1.01 | locus YJL187C, strain SWE1, active compounds read low 1.02 | locus YJR043C, strain POL32, active compounds read low 1 | locus YJR066W, strain TOR1, active compounds read low 0.967
